Measured values reported in PubChem BioAssay (NCI).
The panel holds about 83,000 compounds, 20% with a hit somewhere; the sample as a whole holds those more often.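 Assay: single dose, 48 h. Readout: percent growth (0 = no net growth; negative = cell death). Active: <10.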 Values without a mark were called inactive. The source made the active and inactive calls.

Columns and labels:
Assay in all cases: NCI-60 one-dose screen, 48 h (100 = growth as untreated, 0 = no growth, -100 = all killed)
HOP-92 NSCLC = conditions: 10 µM
COLO 205 colon = conditions: 10 µM
K-562 leukemia = conditions: 10 µM
MDA-MB-231 breast = conditions: 10 µM
RXF 393 renal = conditions: 10 µM
LOX IMVI melanoma = conditions: 10 µM
EKVX NSCLC = conditions: 10 µM
UO-31 renal = conditions: 10 µM
CCRF-CEM leukemia = conditions: 10 µM
MOLT-4 leukemia = conditions: 10 µM
SR leukemia = conditions: 10 µM
OVCAR-4 ovarian = conditions: 10 µM
HS 578T breast = conditions: 10 µM
SW-620 colon = conditions: 10 µM
HCC-2998 colon = conditions: 10 µM
KM12 colon = conditions: 10 µM
MDA-MB-468 breast = conditions: 10 µM unless noted
NCI-H23 lung = conditions: 10 µM
SK-MEL-5 melanoma = conditions: 10 µM
NCI-H226 lung = conditions: 10 µM

SMILES	growth (HOP-92 NSCLC)	growth (COLO 205 colon)	growth (K-562 leukemia)	growth (MDA-MB-231 breast)	growth (RXF 393 renal)	growth (LOX IMVI melanoma)	growth (EKVX NSCLC)	growth (UO-31 renal)	growth (CCRF-CEM leukemia)	growth (MOLT-4 leukemia)	growth (SR leukemia)	growth (OVCAR-4 ovarian)	growth (HS 578T breast)	growth (SW-620 colon)	growth (HCC-2998 colon)	growth (KM12 colon)	growth (MDA-MB-468 breast)	growth (NCI-H23 lung)	growth (SK-MEL-5 melanoma)	growth (NCI-H226 lung)
C=CC[Se]C(=O)c1ccc(C(=O)[Se]CC=C)s1	-29.9% (active)	-64.7% (active)	-23.1% (active)	-36.4% (active)	-93.6% (active)	-75.6% (active)	-89.2% (active)	-98.1% (active)	-12% (active)	-13.9% (active)	-30% (active)	-67.6% (active)	-22.1% (active)	-77.4% (active)	-85.7% (active)	-85.1% (active)	-60.6% (active)			
COc1cc(OC)c(S(=O)(=O)N(CCCl)CCCl)cc1C(=O)/C=C/c1ccc(C)cc1	70.5%	117%	70.9%	35%	-17.9% (active)	-24% (active)		55.6%	70.7%	82.4%	53.6%	52.2%	56.8%	82.8%	93.6%	81.1%	68.6%			
COCCOCCOCCOc1ccc(-n2cc(CCCN(CCNc3ccnc4cc(Cl)ccc34)C(=O)CCC(=O)O[C@@H]3O[C@@H]4OC5(C)CC[C@H]6[C@H](C)CC[C@@H]([C@H]3C)[C@@]46OO5)nn2)cc1	19.3%		17.2%	73.5%	33.6%	1.51% (active)			26.4%	7.21% (active)	-5.07% (active)	45.7%	34.9%	30%	67.2%	28.6%	44.9%	47.9%	-16.4% (active)	
C#CC[Se]C(=O)c1ccc(C(=O)[Se]CC#C)s1	157%	86%	89.6%	95%	101%	93.1%	48.4%		77.4%	101%	26.8%		92.4%	98.2%	94.7%	42.8%	64.5%		96.6%	76.5%
COC(=O)C[C@](O)(CCCC(C)C)C(=O)O[C@H]1C(OC)=C[C@@]23CCCN2CCc2cc4c(cc2[C@@H]13)OCO4			3.55% (active)	7.43% (active)	-8.52% (active)	-66.6% (active)	14.2%	6.22% (active)	0.557% (active)	1.41% (active)	-24.8% (active)		-4.94% (active)	-10.5% (active)	-36.4% (active)	0.453% (active)	-27.4% (active)	-25% (active)	-39% (active)	
CN(C)CCc1cn(C2CCC2)c2cccc(O)c12		81.1%	1.37% (active)	76%	53.2%	50.4%			56.6%	57.2%	52.8%		47.7%	23%	-46.1% (active)	76.1%	44.6%			69.6%
O=C(/C=C/c1ccc(Cl)cc1)c1nc2ccccc2n1Cc1ccc(Br)cc1	40.2%	93.6%	13.6%		37.6%		39.9%	42.6%	-10.9% (active)	-0.283% (active)	5.41% (active)				65.3%	67.6%	9.05% (active)	61.9%		
CCOC(=O)C1=C(Nc2ccccc2)C(=O)OC12C(=O)Nc1ccccc12 (stereo not given)	101%		95.5%	104%	119%	94.3%		73.2%	93.9%	108%	97.3%		106%	97.1%	115%	105%	129%	97.3%	107%	
O=C(/C=C/c1ccccc1Cl)c1nc2ccccc2n1Cc1ccc(F)cc1	-65.4% (active)		-25.9% (active)		-97.8% (active)		-91.6% (active)		-25.4% (active)	-16.2% (active)	-27.9% (active)	4.42% (active)			-99.7% (active)	-60.5% (active)	-94.1% (active)	-78.2% (active)	-86.5% (active)	
C=CCN=C([Se])NC(=O)c1ccc2c(c1)OCO2	151%		107%	103%	128%	104%	73.5%	115%	87.1%	107%	93.1%		99.3%	111%	92.4%	41.1%	110%			119%
O=C(/C=C/c1ccc(Cl)cc1Cl)c1nc2ccccc2n1Cc1ccc(F)cc1	36.6%	83.6%	14.5%		32.4%		35.6%		-10.2% (active)	4.16% (active)	-1.72% (active)	63.2%			27.3%	53%	12.3%	47.8%		
COP(=O)(CC(F)(F)C(F)(F)F)OC	-29.8% (active)		10.9%	65.1%		-63.5% (active)	81.1%	-81.8% (active)	5.28% (active)	5.72% (active)	5.42% (active)	-13.4% (active)	75.3%	-15.9% (active)	91%	94.6%	-53.6% (active)	41.8%		
O=C(NC([Se])=NC1CCCCC1)c1ccc2c(c1)OCO2	118%		74.3%	68.5%	65.9%	81.6%	56.8%		35.3%	55.6%	60.3%	70.5%	60.8%	41.2%	74.1%	32.4%	77.1%		79.3%	85.6%
COc1cc(OC)c(S(=O)(=O)N(CCCl)CCCl)cc1C(=O)/C=C/c1cc(OC)c(OC)c(OC)c1	9.15% (active)	-89.8% (active)	4.13% (active)	23.4%	-75.5% (active)	-84.5% (active)	12.3%	-93.9% (active)	1.08% (active)	-1.79% (active)	2.75% (active)	23.2%	78.3%	7.43% (active)	-91.1% (active)	-61.2% (active)	-40.5% (active)		-71.3% (active)	7.87% (active)
CC12OOC(C)(OO1)C2CCC(=O)OCCNc1ccnc2cc(Cl)ccc12 (stereo not given)	-27.2% (active)		3.42% (active)	91.5%	-15.7% (active)	-92.1% (active)	-60.6% (active)		9.26% (active)	26.1%	-27% (active)		95.2%	7.3% (active)	88.5%	60.6%	-51.6% (active)	4.36% (active)		
CC12OOC(C)(OO1)C2CCC(=O)NCCCNc1ccnc2cc(Cl)ccc12 (stereo not given)	4.9% (active)		4.06% (active)	82.7%	4.73% (active)	-92.8% (active)	85.6%		3.13% (active)	34.6%	-36.1% (active)		103%	18.9%	106%	86.4%	-52.7% (active)	68.8%	86.4%	
C[C@H]1[C@H](OC(=O)CCC(=O)Nc2cnccn2)O[C@@H]2OC3(C)CC[C@H]4[C@H](C)CC[C@@H]1[C@@]24OO3	51.8%		14.9%	83.7%	49%	-72.9% (active)		11%	35.4%	27.6%	4.95% (active)	44.1%	29.2%	21.8%	63.5%	22.3%		25.9%	26.9%	
CCOP(=O)(OCC)C(NC(C)=O)C(=O)SCCN (stereo not given)	108%	128%	100%	99.2%		92.1%			100%	105%	98.4%		100%	112%	104%	112%	124%	101%		
COc1ccc(/C=C/C(=O)c2nc3ccccc3n2Cc2ccc(Br)cc2)cc1	64.2%	91.4%	21.1%		83.6%			52.4%	18.7%	20.7%	25.6%	66.1%			54.2%	61.5%	16.9%	61.9%		
O=C(/C=C/c1cccc(Br)c1)c1nc2ccccc2n1Cc1ccc(Br)cc1	-48.8% (active)	-34.1% (active)	-2.19% (active)		-81.2% (active)		-54.8% (active)		-15.6% (active)	-6.66% (active)	-12.4% (active)				-94.7% (active)	6.51% (active)	-58.5% (active)	-50.7% (active)		
